High-throughput results as filed in PubChem.
Most compounds without a hit are left out; they make up all but 2.1% or so of the library.
aSyn yeast inh: qHTS of alpha-syn Inhibitors | AID 652106, 2013 | actives 0.14% (n = 370,000) | Potency, µM (highest dose often 46.1 µM), for the others: top-dose growth rescue (activation), usual class: activators | Yeast expressing alpha-synuclein, growth rescue, BacTiter-Glo, 24 h; note: % of control where 0% means no effect; nearly all actives have a fitted effect of over 65% in size
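Screening used galactose-induced yeast with toxic alpha-synuclein levels, exposed to compound for 24 hr at 30 deg C. Cell growth, read with BacTiter-Glo luminescence, gave the measured signal.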
TDP-43 yeast inh: qHTS of TDP-43 Inhibitors | Potency, µM (highest dose often 46.1 µM), without a hit: at the top dose growth rescue (activation), actives largely listed as activators | AID 652104, 2013 | TDP-43 expressing yeast growth rescue, BacTiter-Glo, 24 h | actives 1.8% (n = 410,000); note: % of control where 0% means no effect; nearly all actives have a fitted effect of over 50% in size
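Growth rescue of TDP-43-toxic yeast measured as ATP luminescence (BacTiter-Glo). Cells grown to mid-log in raffinose, induced in galactose at OD600=0.02, exposed to compound 24 hr at 30 deg C.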
Abeta yeast res: qHTS for compounds that reverse cellular toxicity of Amyloid beta (A-beta) peptide in yeast: Primary Screen. yeast expressing A-beta42, growth rescue, OD600, 48 h; response scale: 0% DMSO, 100% iron-clioquinol control. Potency, µM (doses to about 46.1 µM), most hits filed as activators. actives 0.063% (n = 410,000). AID 1347071, 2019; note: nearly all actives have a fitted effect of over 55% in size
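Growth rescue measured by 600 nm absorbance after 48 h yeast culture at 30 C with compound. Values normalized between DMSO and an equimolar ferric chloride plus clioquinol control.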
FUS suppressor: qHTS for Suppressors of FUS Proteinopathy: Primary screen using FUS-linked yeast assay. S. cerevisiae FUS-expressing, growth rescue, OD600, 24 h. Potency, µM (highest dose often 76.6 µM), usual class: activators. actives 0.24% (n = 390,000);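 note: plate controls were DMSO vehicle for no effect and reference control for full effect; nearly all actives have a fitted effect of over 55% in size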
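Toxicity suppression screen in FUS-yeast. Cells induced with 2% galactose, starting OD 0.005, treated 24hr at 30C with compounds at multiple final concentrations; growth by OD600.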
Numbers without * were called inactive; i = inactive; u = inconclusive; x = no result shown; ! = not active in a repeat; [ ] = remark or other dose. Calls come from the whole dose curve; as a rule, active = well fitted curve in the direction sought with a large enough effect; inconclusive = small, poorly fitted or top-dose-only effect, or another doubt; inactive = no such curve, though single readings can be large; an effect the other way counts as inactive or inconclusive. Potency is the fitted concentration of half-maximal effect.

SMILES | aSyn yeast inh | TDP-43 yeast inh | Abeta yeast res | FUS suppressor
CCC(C)(O)c1[nH]c2ccc(C(F)(F)F)cc2c1C (stereo unspecified) | 0% | 18µM* | 14µM* | i
CC(=O)C1=C(c2ccc(Cl)c(Cl)c2)N(C(C)=O)n2c(C)nnc2S1 | x | u | i | i
CCOc1ccc(Cl)cc1-c1cc(C(=O)NCC2CCCCC2)[nH]n1 | -1% | 14µM* | i | i
COc1ccc(-n2nc([N+](=O)[O-])c(=NCCc3cccc(C)c3)n2O)cc1 | 5% | 13µM* | i | i
Cc1nnc(SCC(=O)NC23CC4CC(CC(C4)C2)C3)n(N)c1=O | 0% | -2% | i | i
CCOc1cccc2sc(N3CCN(C(=O)c4ccco4)CC3)nc12 | x | u | i | i
CCOc1ccc(NCc2nnc(SCc3ccc(Cl)cc3)n2-c2ccccc2)cc1 | u | 25µM* | i | x
CCN(CC)C(=O)CSc1nc(N)c(C#N)c(-c2cccs2)c1C#N | -6% | 13% | i | i
Cc1c(C(=O)OCCOc2ccccc2)[nH]c2c1C(=O)CCC2 | -6% | 22µM* | u | i
Cc1ccc(C)c(S(=O)(=O)N2CCN(c3nc(-c4cccnc4)nc4ccccc34)CC2)c1 | 9% | 16µM* | i | i
COc1ccc(NC(=O)Cn2c(=O)n(-c3ccccc3)c(=O)c3c4c(sc32)CCCC4)c(OC)c1 | x | 19% | i | i
C#CCN(C[C@H]1[C@H](OC(=O)NCCCCCC)[C@H](OC(=O)NCCCCCC)C[C@H]2C(=O)N(c3ccccc3)C(=O)[C@@H]12)S(=O)(=O)c1ccc(C)cc1 | 6% | 20% | i | u
CCCN1CCN(CCCNC(=O)c2cc3c(Cl)nc4ccccc4c3s2)CC1 | x | -24% | i | i
CC(=O)C1=CCC(c2ccc(Cl)cc2)N(S(=O)(=O)c2ccc(C)cc2)C1 (stereo unspecified) | u | 35µM*! | i | u
Cn1nc(C(=O)Nc2nc3ccccc3[nH]2)ccc1=O | 7% | -26%[0.397 µM] | i | i
O=[N+]([O-])c1nn(-c2ccccc2)n(O)c1=NCCc1ccccc1 | 2% | 7.1µM* | i | x
CC(=O)Nc1cc(C(F)(F)F)ccc1Oc1cccc(Br)c1 | 1% | 11µM* | i | i
Cc1cc(C(=O)CSc2ccc3c(c2)OCCO3)c(C)n1C1CC1 | 16% | 20µM* | i | i
Cc1ccc(Cc2c(-c3ccc(Cl)cc3)nc3ccc(Cl)cn23)cc1 | 6% | 35µM* | i | i
Fc1c(F)c(F)c(N/N=C/c2c[nH]c3ccccc23)c(F)c1F | -37% | u | i | i
COc1ccccc1C(=O)N1CCCN(C(=O)c2ccccc2OC)CC1 | -5% | -8% | i | i
O=C(NCC(c1ccco1)N1CCN(c2ccc(F)cc2)CC1)C(=O)NC1CCCC1 (stereo unspecified) | -4% | 13% | i | i
CCOc1ccc(N(CC(=O)Nc2cccc(F)c2)S(=O)(=O)c2c(C)noc2C)cc1 | 7% | 14% | i | i
Cc1ccc(CN2CC(C(=O)N3CCN(S(=O)(=O)c4cccc(F)c4)CC3)CC2=O)cc1 (stereo unspecified) | 2% | 6% | i | i
CNC(=O)COC(=O)/C=C/c1ccco1 | -22% | 0% | i | i
SMILES | aSyn yeast inh | TDP-43 yeast inh | Abeta yeast res | FUS suppressor
Cc1ccc(Nc2ccccc2)cc1 | -8% | -12% | i | i
Clc1cccc(Cl)c1/C=C/c1ccn[nH]1 | -4% | 22µM* | i | i
Oc1cccc(-n2nnnc2SCc2ccccc2F)c1 | -5% | 22µM* | i | i
COc1cccc(C(=O)NCCSc2c(C)[nH]c3ccccc23)c1OC | u | u | i | i
CCN(CC)C(=O)/C(=C\c1cccc([N+](=O)[O-])c1)NC(=O)c1ccco1 | 2% | 15% | i | x
CCN(Cc1ccccc1)CC(O)COC(c1ccc(OC)cc1)c1ccc(OC)cc1 (stereo unspecified) | 12% | -4% | i | i
CCN(CC)c1ccc(C(=C2C=CC(=[N+](CC)CC)C=C2)c2ccc(S(=O)(=O)O)cc2S(=O)(=O)[O-])cc1 | -57% | -61% | i | 32µM*
CCc1nc2nc(C)cc(Nc3cc(C)ccc3C)n2n1 | x | 20µM* | i | i
CCOc1cc(/C=N/NC(=O)CN2CCCCC2)ccc1OCc1cccc(Cl)c1 | 0% | 13µM* | i | x
S=C(NCCc1cccc(Cl)c1)NC1CCCCC1 | 2% | 4% | 7.1µM* | i
c1ccc(-c2cnc(-c3ccccn3)nn2)cc1 | 25% | 22µM* | i | i
Cc1cc(Cl)ccc1OC(C)C(=O)N1CCCN(C(=O)C(C)Oc2ccc(Cl)cc2C)CC1 (stereo unspecified) | u | 32µM* | i | u
CC(C)n1nc(C(=O)Oc2ccc(Cl)cc2)c2ccccc2c1=O | -10% | 13% | i | x
Cc1cccc(C(=O)NC(=S)NNC(=O)c2ccccc2Cl)c1 | 10µM* | -40% | u | x
CC(C)c1ccccc1NC(=O)CC1(CC(=O)O)CCCC1 | 8% | -15% | i | i
CC1CCN(C(=S)SCc2nc(N)nc(Nc3ccccc3)n2)CC1 | 11% | u | 22µM* | u
O=C(NCCc1csc(-c2cccc(F)c2)n1)c1cccs1 | x | 16µM* | i | i
CC(NC(=O)c1nn(C)c2c1CSc1ccccc1-2)c1ccccc1 (stereo unspecified) | x | 18µM* | i | u
CCN(CC(=O)Nc1c(F)cccc1F)C(=O)CCCSc1nc2ccccc2[nH]1 | 4% | 7% | i | i
CC(C)Cn1c(N)c(C(=O)COC(=O)c2c(O)c(Cl)cc(Cl)c2Cl)c(=O)n(C)c1=O | -15% | 25µM* | i | i
C[C@@H]1CN([C@@H](C)CO)C(=O)c2cc(Br)cnc2O[C@H]1CN(C)C(=O)C1CC1 | -2% | 20% | i | i
C/C(=N\NS(C)(=O)=O)c1ccccc1 | -1% | 2% | i | i
COc1ccc(OC)c(C2=NS(=O)(=O)N(C)C(C(=O)Nc3ccc(F)cc3F)=C2)c1 | -2% | 35µM*! | i | i
